The source made the active and inactive calls. The calls were made as follows: active = hit-call score of the fitted dose curve at least 0.9, where 1 is the maximum; inactive = score below 0.9.
Key:
Details in all cases: mRNA level, 48 h; actives raise or lower the signal
[1] = read-out: Insulin-like growth factor-binding protein 1 (IGFBP1), IGFBP1 (gene 3484); test: LTEA_HepaRG_IGFBP1: Life Technologies and Expression Analysis (LTEA) Assay for Insulin-like growth factor-binding protein 1 (IGFBP1) using HepaRG (AID 2283508)
In short: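 qRT-PCR mRNA read-out (TaqMan, Fluidigm array), normalised to three housekeeping genes; HepaRG cells, 48 h exposure, 8-pt half-log series from 100 uM, 0.5% DMSO vehicle; bidirectional curve fit vs DMSO baseline.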

[2] = read-out: Interleukin 6 (IL6), IL6 (gene 3569); test: LTEA_HepaRG_IL6: Life Technologies and Expression Analysis (LTEA) Assay for Interleukin 6 (IL6) using HepaRG (AID 2283509)
In short: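 Transcript levels, normalized to three housekeeping genes, were quantified by qRT-PCR after 48 h chemical treatment of HepaRG cells. Eight-point half-log series from 100 uM in 0.5% DMSO, duplicates. Fitted both directions against DMSO baseline.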

[3] = read-out: Interleukin 6 Receptor (IL6R), IL6R (gene 3570); test: LTEA_HepaRG_IL6R: Life Technologies and Expression Analysis (LTEA) Assay for Interleukin 6 Receptor (IL6R) using HepaRG (AID 2283510);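 as to AC50: differentiated human HepaRG liver cells in serum-free induction medium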
In short: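 Cells were thawed, plated and cultured 48 h, then medium was changed to serum-free induction medium. Chemicals were added in duplicate (100 uM top, half-log steps, 0.5% DMSO) for 48 h. Lysates were analyzed by qRT-PCR for IL6R expression.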

[4] = read-out: Keratin 19 (KRT19), KRT19 (gene 3880); test: LTEA_HepaRG_KRT19: Life Technologies and Expression Analysis (LTEA) Assay for Keratin 19 (KRT19) using HepaRG (AID 2283512)
In short: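 HepaRG, 48 h chemical exposure, 8-pt half-log CRC from 100 uM, 0.5% DMSO vehicle, duplicates. Readout: TaqMan qRT-PCR of KRT19 mRNA, housekeeping-normalized (ACTB/GAPDH/POLR2A). Bidirectional fit vs DMSO baseline.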

[5] = read-out: JUN Transcription Factor, JUN (gene 3725); test: LTEA_HepaRG_JUN: Life Technologies and Expression Analysis (LTEA) Assay for JUN Transcription Factor using HepaRG (AID 2283513)
In short: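 Read-out is JUN transcript level by TaqMan qRT-PCR, normalized to ACTB, GAPDH and POLR2A, after 48 h chemical treatment of HepaRG cells. Concentration-response spanned eight half-log points up to 100 uM in 0.5% DMSO.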

[6] = read-out: Lipase C (LIPC), LIPC (gene 3990); test: LTEA_HepaRG_LIPC: Life Technologies and Expression Analysis (LTEA) Assay for Lipase C (LIPC) using HepaRG (AID 2283514)
In short: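 LIPC expression was quantified by qRT-PCR against three housekeeping genes (ACTB, GAPDH, POLR2A). Differentiated human HepaRG cells received eight half-log doses (top 100 uM, 0.5% DMSO) in duplicate for 48 h; fitting bidirectional relative to DMSO.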

[7] = read-out: Lipoprotein lipase (LPL), LPL (gene 4023); test: LTEA_HepaRG_LPL: Life Technologies and Expression Analysis (LTEA) Assay for Lipoprotein lipase (LPL) using HepaRG (AID 2283515)
In short: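 LPL transcript levels quantified by TaqMan qRT-PCR against three housekeeping genes after 48 h chemical treatment of HepaRG cells. Eight-point half-log series from 100 uM in 0.5% DMSO, tested in duplicate; bidirectional fitting versus vehicle.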

[8] = read-out: MicroRNA 122 (MIR122), gene 406906; test: LTEA_HepaRG_MIR122: Life Technologies and Expression Analysis (LTEA) Assay for MicroRNA 122 (MIR122) using HepaRG (AID 2283516); also: the transcript read is the microRNA miR-122
In short: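 Human liver HepaRG cultures receive test chemicals for 48 h at eight half-log concentrations from 100 uM. Expression is quantified by qRT-PCR with ACTB/GAPDH/POLR2A normalization and fitted bidirectionally against 0.5% DMSO.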

[9] = read-out: matrix metalloproteinase-10 (MMP10), MMP10 (gene 4319); test: LTEA_HepaRG_MMP10: Life Technologies and Expression Analysis (LTEA) Assay for matrix metalloproteinase-10 (MMP10) using HepaRG (AID 2283517)
In short: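 Expression measured by TaqMan qRT-PCR with ACTB/GAPDH/POLR2A normalisation after 48 h chemical exposure of HepaRG cells. Eight half-log concentrations, top 100 uM, 0.5% DMSO vehicle, duplicates; gain or loss fitted against vehicle.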

MYC, MYC (gene 4609) = test: LTEA_HepaRG_MYC: Life Technologies and Expression Analysis (LTEA) Assay for MYC using HepaRG (AID 2283518)
In short: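 qRT-PCR read-out of MYC transcript (Fluidigm TaqMan, housekeeping-normalized) after 48 h chemical exposure of HepaRG cells; eight concentrations, top 100 uM, half-log steps. Bidirectional curve fitting against 0.5% DMSO vehicle baseline.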

[10] = read-out: matrix metalloproteinase-3 (MMP3), MMP3 (gene 4314); test: LTEA_HepaRG_MMP3: Life Technologies and Expression Analysis (LTEA) Assay for matrix metalloproteinase-3 (MMP3) using HepaRG (AID 2283519)
In short: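 Fluidigm-based TaqMan qRT-PCR, normalized to ACTB, GAPDH and POLR2A and fitted bidirectionally versus 0.5% DMSO, measured transcript levels. Treatment: duplicate 48 h exposures of HepaRG cells, ~100,000/well, to eight half-log concentrations topping at 100 uM.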

[11] = read-out: Paternally Expressed 10 (PEG10), PEG10 (gene 23089); test: LTEA_HepaRG_PEG10: Life Technologies and Expression Analysis (LTEA) Assay for Paternally Expressed 10 (PEG10) using HepaRG (AID 2283520);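 as to AC50: PEG10 transcript by qRT-PCR normalised to ACTB GAPDH and POLR2A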
In short: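 Human HepaRG cultures are dosed for 48 h across an eight-point half-log series starting at 100 uM, with 0.5% DMSO as vehicle and baseline. Gain or loss of PEG10 transcript is measured by qRT-PCR and fitted in both directions.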

[12] = read-out: Protein phosphatase 2A (PPP2R4), PTPA (gene 5524); test: LTEA_HepaRG_PPP2R4: Life Technologies and Expression Analysis (LTEA) Assay for Protein phosphatase 2A (PPP2R4) using HepaRG (AID 2283522)
In short: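 Cells were plated, cultured 48 h, switched to serum-free induction medium, then dosed for 48 h (8 points, max 100 uM, 0.5% DMSO). RNA was isolated and PPP2R4 expression measured by TaqMan qRT-PCR.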

[13] = read-out: Phosphatase and tensin (PTEN), PTEN (gene 5728); test: LTEA_HepaRG_PTEN: Life Technologies and Expression Analysis (LTEA) Assay for Phosphatase and tensin (PTEN) using HepaRG (AID 2283523)
In short: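 Read-out: TaqMan qRT-PCR of PTEN transcript, normalized to three housekeeping genes, fitted in both directions against 0.5% DMSO. Differentiated human HepaRG cultures received chemicals for 48 h, eight-point half-log series topping at 100 uM.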

[14] = read-out: solute carrier (SLC22A1), SLC22A1 (gene 6580); test: LTEA_HepaRG_SLC22A1: Life Technologies and Expression Analysis (LTEA) Assay for solute carrier (SLC22A1) using HepaRG (AID 2283524);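 as to AC50: differentiated human HepaRG liver cells in serum-free induction medium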
In short: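 Transcript level of SLC22A1 quantified by qRT-PCR (normalized to three housekeeping genes) after 48 h chemical exposure of HepaRG cells, eight concentrations up to 100 µM, half-log steps, 0.5% DMSO vehicle. Gain or loss relative to DMSO fitted bidirectionally.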

[15] = read-out: Pyruvate Dehydrogenase Kinase 4 (PDK4), PDK4 (gene 5166); test: LTEA_HepaRG_PDK4: Life Technologies and Expression Analysis (LTEA) Assay for Pyruvate Dehydrogenase Kinase 4 (PDK4) using HepaRG (AID 2283525)
In short: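 Readout is qRT-PCR of PDK4 transcript, normalized to three housekeeping genes, with bidirectional fitting against 0.5% DMSO vehicle. Differentiated HepaRG cells were treated 48 h in serum-free induction medium, duplicate wells, eight-point half-log series topping at 100 uM.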

[16] = read-out: NAD(P)H dehydrogenase [quinone] 1 (NQO1), NQO1 (gene 1728); test: LTEA_HepaRG_NQO1: Life Technologies and Expression Analysis (LTEA) Assay for NAD(P)H dehydrogenase [quinone] 1 (NQO1) using HepaRG (AID 2283526)
In short: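 Transcript induction or suppression is quantified by qRT-PCR in human HepaRG liver cells dosed for 48 hours. Eight half-log concentrations topping at 100 uM are used, with 0.5% DMSO as vehicle and baseline.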

[17] = read-out: Nuclear factor erythroid 2-related factor 2 (Homo sapiens) (UniProt Q16236); test: LTEA_HepaRG_NFE2L2: Life Technologies and Expression Analysis (LTEA) Assay for Nuclear factor erythroid 2-related factor 2 (NFE2L2) Transcription Factor using HepaRG (AID 2283527)
In short: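 NFE2L2 transcript level was read by qRT-PCR (housekeeping ACTB/GAPDH/POLR2A normalisation) after 48 h chemical treatment of HepaRG in serum-free induction medium. Duplicate 8-point half-log curves, top 100 uM, 0.5% DMSO vehicle; up- or down-regulation fitted against vehicle.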

Measured: AC50

Sequence of Nuclear factor erythroid 2-related factor 2 (Homo sapiens) (Q16236 whole entry, looked up): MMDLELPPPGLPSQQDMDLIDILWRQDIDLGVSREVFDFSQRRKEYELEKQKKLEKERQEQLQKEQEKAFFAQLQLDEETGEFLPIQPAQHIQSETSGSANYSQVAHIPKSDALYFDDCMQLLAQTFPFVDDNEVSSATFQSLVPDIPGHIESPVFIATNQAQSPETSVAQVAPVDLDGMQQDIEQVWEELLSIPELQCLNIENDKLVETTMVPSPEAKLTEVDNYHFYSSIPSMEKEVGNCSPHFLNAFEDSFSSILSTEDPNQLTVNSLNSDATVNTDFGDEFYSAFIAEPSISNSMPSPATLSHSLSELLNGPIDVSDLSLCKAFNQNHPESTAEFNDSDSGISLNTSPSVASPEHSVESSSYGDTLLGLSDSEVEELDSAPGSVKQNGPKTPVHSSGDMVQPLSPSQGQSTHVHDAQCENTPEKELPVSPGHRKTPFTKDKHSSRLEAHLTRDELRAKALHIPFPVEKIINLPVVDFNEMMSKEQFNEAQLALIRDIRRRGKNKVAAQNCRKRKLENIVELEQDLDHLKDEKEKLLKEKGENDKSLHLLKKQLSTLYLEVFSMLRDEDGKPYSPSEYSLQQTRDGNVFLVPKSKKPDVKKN

O=C(O)Cc1cc(I)c(Oc2cc(I)c(O)c(I)c2)c(I)c1
active: [1] 55.7 µM | [2] 54 µM | [3] 55 µM | [4] 0.0526 µM | [5] 52.3 µM | [6] 52.2 µM | [7] 60.6 µM | [8] 58.6 µM | [9] 51.5 µM | MYC, MYC (gene 4609) 52 µM | [10] 51.5 µM | [11] 0.228 µM | [12] 54.9 µM | [13] 59.9 µM | [14] 53.1 µM | [15] 49.6 µM | [16] 33.5 µM | [17] 54.9 µM

CC(O)CO (stereo unspecified)
inactive: all assays above

Oc1cc2ccccc2c2ccccc12
active: [4] 27.1 µM | [7] 50 µM | [11] 50 µM | [14] 50 µM
inactive: all other assays above

NC(=O)N(O)[C@@H]1C=C[C@H](Oc2cccc(Oc3ccc(F)cc3)c2)C1
active: [1] 71.8 µM | [2] 38.6 µM | [5] 76.6 µM | [6] 36.4 µM | [7] 50 µM | [8] 68 µM | [9] 64.8 µM | MYC, MYC (gene 4609) 72.7 µM | [10] 85.9 µM | [11] 5.31 µM | [14] 63.6 µM | [15] 50 µM | [17] 81.9 µM
inactive: [3] | [4] | [12] | [13] | [16]

CC(C)(C)c1cc(C(C)(C)C)c(O)c(C(C)(C)C)c1
active: [15] 23.5 µM
not listed: [5]
inactive: all other assays above

O=C(O)c1ccccc1C(c1ccc(O)cc1)c1ccc(O)cc1
inactive: all assays above

Nc1cccc2c(N)cccc12
active: [4] 22.6 µM | [6] 73.3 µM | [11] 9.92 µM | [14] 50 µM
inactive: all other assays above

CCCCC(CC)COC(=O)CCCCC(=O)OCc1ccccc1 (stereo unspecified)
inactive: all assays above

c1ccc2c(c1)ccc1ccccc12
inactive: all assays above

CCN(CC)CCNc1ccc(CNC=O)c2sc3ccc(OC)cc3c(=O)c12
inactive: [6] | MYC, MYC (gene 4609) | [16]
active: [1] 94.1 µM | [2] 76.8 µM | [3] 22 µM | [4] 12.7 µM | [5] 79 µM | [7] 81.8 µM | [8] 27.5 µM | [9] 78.5 µM | [10] 86.4 µM | [11] 62 µM | [12] 50 µM | [13] 50 µM | [14] 13.9 µM | [15] 44.3 µM | [17] 87 µM

CN1CCC[C@H]1c1cccnc1
inactive: all assays above

NC(=O)N1C(=O)C(C(=O)c2cc(Cl)cs2)c2cc(F)c(Cl)cc21 (stereo unspecified)
active: [1] 16 µM | [2] 31.7 µM | [3] 30.9 µM | [4] 13.2 µM | [5] 30.3 µM | [6] 21.2 µM | [7] 90.6 µM | [8] 26.4 µM | [9] 34.9 µM | MYC, MYC (gene 4609) 27 µM | [10] 50 µM | [11] 20.8 µM | [12] 13.9 µM | [13] 50 µM | [14] 16.1 µM | [15] 27.8 µM | [16] 13.3 µM | [17] 31.8 µM

N#C[C@@H]1CC(F)(F)CN1C(=O)CNC1CC2CCC(C1)N2c1ncccn1 (stereo partly specified)
inactive: all assays above

OC1CCCCC1
inactive: all assays above

Reference: PubChem BioAssay (EPA / NIEHS)
